Y pestis TopoI: inhibitors of Yersinia pestis topoisomerase I; Y. pestis Topo-I cleavage product accumulation, plate reader; activity, % at 10 µM; 360,000 compounds, 0.064% hits; AID 504884; in the data active = activity above about 50%, passing the limit was not always enough; inconclusive = no clear call, values can overlap the other calls
PfHsp40 rescue: restores yeast growth despite PfHsp40 toxicity; S. cerevisiae expressing PfHsp40, growth rescue, ATP luminescence; AID 504582; growth rescue, % at 12.5 µM; 340,000 compounds, 0.68% hits; in the data active = growth rescue above about 28%, passing the limit was not always enough; inconclusive = no clear call, values can overlap the other calls;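 note: yeast W303a lacking pdr1 and pdr3 grown in galactose medium; growth measured after three days at 30 °C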
CCHF vOTU inh-1: CCHFV vOTU protease inhibition. 370,000 compounds, 0.55% hits. inhibition, % at 11.5 µM. Pep-AMC fluorescence
PrPC surface inh: cell surface PrPC inhibition, primary TR-FRET screen; P04156; TR-FRET read-out; inhibition, % at 13.8 µM; 370,000 compounds, 0.43% hits; in the data active = inhibition above about 24%
BJeLR lethal: kills HRASV12-expressing BJeLR cells | inhibition, % (no concentration beside the values) | 300,000 compounds, 0.17% hits | BJeLR (HRASV12) viability, CellTiter-Glo ATP luminescence, 48 h; in the data active = inhibition above about 50%; inconclusive = no clear call, values can overlap the other calls
PrP UTR inh: suppresses PrP 5' UTR mRNA reporter expression; cell-based PrP 5' UTR mRNA reporter, plate reader; 340,000 compounds, 0.35% hits; inhibition, % (concentration not given with the values); in the data active = inhibition above about 52%
CCHF vOTU inh-2: confirmation of CCHF virus vOTU protease inhibitors; Recombinant CCHFV vOTU, Pep-AMC fluorescence; AID 686976; shares compounds with CCHF vOTU inh-1; inhibition, % at 11.5 µM; 1,900 compounds, 17% hits
A number is an active result; n = inactive; u = inconclusive; x = no result given. An excerpt weighted towards active compounds, which were near 2% of everything screened. Cut-off read from the data, not from the text of the source, unless noted: active = inhibition above about 30%; inactive = the rest.

SMILES | Y pestis TopoI | PfHsp40 rescue | CCHF vOTU inh-1 | PrPC surface inh | BJeLR lethal | PrP UTR inh | CCHF vOTU inh-2
CC[C@H](CCC(=O)N(c1ccccc1)c1ccccc1)C1CC1 | x | x | n | n | x | x | x
CCOc1ccccc1NC1=C(Cl)C(=O)N(c2ccccc2)C1=O | n | n | n | n | n | n | x
CC(=O)Nc1ccc(S(=O)(=O)NC(C)CCc2ccccc2)cc1 (stereo not given) | n | n | n | n | n | n | x
COc1cc(OC)c([N+](=O)[O-])cc1/C=N/NC(=O)c1ccncc1 | n | n | 34 | n | n | n | n
CCCc1nc2c(C)cc(Br)cn2c1Cc1cccc(Cl)c1 | x | x | n | n | x | x | x
O=C(N[C@H](C(=O)N1CCC[C@H]1C(=O)NCCc1ccccc1Cl)c1ccccc1)C1CCCC1 | x | x | n | n | x | x | x
O=C(O)c1ccc(C=NNC(=O)c2cc(-c3ccc(Cl)cc3)n[nH]2)cc1 | x | x | n | n | x | x | x
CCO/C=C1\C(=O)N(c2ccccc2)C(=O)c2ccccc21 | n | u | x | x | x | n | x
O=C(N[C@@H](Cc1cccnc1)C(=O)N1CCC[C@H]1C(=O)NCCc1ccccc1Cl)c1ccc(Cl)c(Cl)c1 | x | x | n | n | x | x | x
Cc1noc(C)c1C(=O)N1CCC(n2nnc3ncccc32)CC1 | x | x | n | n | x | x | x
CCN1C(=O)N[C@H]2C[C@@H](c3ccccc3)[C@@H](C)[C@@H](C(=O)N3CCCC3)C[C@H]21 | x | x | n | n | x | x | x
Clc1ccc(C(c2ccc(Cl)cc2)n2cc[n+](CC(OCc3ccc(Cl)cc3Cl)c3ccc(Cl)cc3Cl)c2)cc1 (stereo not given) | n | n | 41 | n | x | n | n
NC(=O)C1(N2CCCCC2)CCN(C2CC(=O)NC2=O)CC1 (stereo not given) | n | n | 31 | n | n | n | n
CCC(C)(C)C1CCc2c(sc(NC(=O)c3ccccc3C(=O)O)c2C#N)C1 (stereo not given) | n | n | 35 | n | n | n | n
CC(=O)c1cccc(NC(=O)C2(C)Cc3c(-c4cccc(C(F)(F)F)c4)ccnc3O2)c1 (stereo not given) | n | x | 33 | n | x | x | n
CC1(C)OC(=O)C2=C(CC(CCc3ccccc3)OC2c2cccc(C(F)(F)F)c2)O1 (stereo not given) | x | x | n | n | x | x | x
CN1CCN(S(=O)(=O)c2cccc(C(=O)N(Cc3nnc(-c4ccc(Cl)cc4)o3)C3CC3)c2)CC1 | n | n | 34 | n | n | n | n
COc1cc(NC(=O)c2cccs2)c(C(=O)OCC(=O)c2cc(C)n(-c3ccc(F)cc3)c2C)cc1OC | n | n | n | n | n | n | x
CC(C)Cn1c(N)c(C(=O)COC(=O)c2c(O)c(Cl)cc(Cl)c2Cl)c(=O)n(C)c1=O | n | n | 41 | n | x | n | n
CC(C)c1[nH]nc2c1C(c1cccc(C(F)(F)F)c1)N(c1ccccc1)C2=O (stereo not given) | x | x | 34 | n | x | x | n
CCn1c(=O)c(C(=O)CN(C)CC(=O)Nc2cccc(F)c2)c(N)n(Cc2ccccc2)c1=O | n | n | 30 | n | x | n | n
Cc1ccccc1C(=O)NC(=S)Nc1ccccc1N1CCCC1 | n | n | n | n | n | n | x
Cc1ccc2c(c1)C(=O)C(=O)N2c1ccc(C(F)(F)F)cc1 | n | n | 30 | n | x | n | n
CCCC/C=C1/[C@@H](CC)N(Cc2ccc(OC)cc2OC)C2=N[C@@H](c3ccccc3)CC(=O)N21 | x | x | x | n | x | x | x
COC(=O)[C@]1(Cc2ccccc2)N[C@H](CN(C)C(=O)Nc2ccccc2)[C@@H]2C(=O)N(Cc3ccccc3)C(=O)[C@@H]21 | n | n | 37 | n | x | n | n
SMILES | Y pestis TopoI | PfHsp40 rescue | CCHF vOTU inh-1 | PrPC surface inh | BJeLR lethal | PrP UTR inh | CCHF vOTU inh-2
O=S1(=O)c2ccc(Br)cc2OC[C@H](c2ccccc2)N1Cc1ccccc1 | x | x | n | n | x | x | x
CCN(CC)c1ccc2cc(-c3nc4ccccc4n3C)c(=O)oc2c1 | n | n | n | n | n | n | x
O=S1(=O)N=C(N(CCO)/N=C/c2ccccc2)c2ccccc21 | n | n | n | n | n | n | x
CC(=O)c1cccc(-c2ccnc3c2CC(C(=O)Nc2cccc(C(F)(F)F)c2)O3)c1 (stereo not given) | n | x | 33 | n | x | x | n
CC(C)CNC(=O)C1(C)CCCCCN1Cc1ccccc1-c1ccccc1 (stereo not given) | u | x | 35 | n | x | x | n
C[n+]1c2ccccc2nc2ccc(NCCO)cc21 | n | n | 91 | n | n | n | 81
CCCC[C@@H]1C=C(C(=O)O)[C@H](c2ccc(CC)cc2)N1S(=O)(=O)c1ccc(C)cc1 | n | n | 30 | n | x | n | n
O=C(NCc1nnc(SCc2ccc(F)cc2)n1-c1ccc(F)cc1)C12CC3CC(CC(C3)C1)C2 | n | n | 34 | n | n | n | n
Cc1[nH]c2ccc(F)cc2c(=O)c1SC(F)(F)C(F)F | n | n | 30 | n | n | n | n
C[C@@]12C(=O)Nc3ccc(Br)cc3C(=O)N1[C@H]1c3cc(Cl)ccc3OC[C@@H]1[C@@H]2c1ccccc1 | n | n | x | x | x | n | x
COc1ccc(N=NC2=C(O)CC(C)(C)CC2=O)cc1 | n | n | 32 | n | n | n | n
COC(=O)[C@]12C[C@H](CC(=O)NCCC(C)C)C(=O)N(Cc3ccc4c(c3)OCO4)C1=C[C@H](C(C)(C)C)O[C@@H]2C | x | x | 32 | n | x | x | n
Nn1cnnc1N/N=C/c1ccc(Cl)c([N+](=O)[O-])c1 | n | n | 99 | n | n | n | n
Cc1ccc(C2CN=NC23CCc2ccccc2C3=O)cc1 (stereo not given) | n | n | n | n | n | n | x
Nn1c(SCC(=O)Nc2cccc3ccccc23)nnc1-c1n[nH]c2c1CCC2 | x | x | n | n | x | x | x
CC(CC(=O)N1CCc2ccccc21)n1cccn1 (stereo not given) | n | n | 35 | n | n | n | n
Cc1ccc(C)c(-c2cc(C(=O)NNC(=S)NCC(C)C)c3ccccc3n2)c1 | n | 82 | 34 | n | n | n | n
COc1ccc(NC(=O)CN(C)CC(=O)NC(=O)NC2CCCCC2)cc1 | n | n | 38 | n | x | n | n
CCn1c2ccccc2c2cc(NC(=O)COC(=O)c3ccc(F)cc3F)ccc21 | x | x | n | n | x | x | x
CCNc1nc(N)c([N+](=O)[O-])c(Nc2cccc(Cl)c2)n1 | x | x | x | n | x | x | x
Cc1cc(C)c2c(N)c(C(=O)c3ccccc3)oc2n1 | n | n | n | n | n | n | x
COC(=O)c1cc2c(c3c4cc(F)ccc4n(S(=O)(=O)c4ccc(C)cc4)c13)C(=O)N(Cc1ccccc1)C2 | x | x | n | n | x | x | x
O=C(O)c1cc(NC(=O)c2ccc([N+](=O)[O-])cc2)cc(NC(=O)c2ccc([N+](=O)[O-])cc2)c1 | n | n | n | n | n | n | x
CC(=O)Nc1ccc(S(=O)(=O)NCC2CCN(C(=O)C(=O)c3cccs3)CC2)cc1 | x | x | n | n | x | x | x
O=C(Nc1nc2ncccn2c1-c1ccc(F)cc1)c1ccccc1 | x | x | n | n | x | x | x
COc1cc(/C=C(\C#N)c2nc3ccccc3o2)ccc1O | n | n | 33 | n | n | n | n

High-throughput results as filed in PubChem BioAssay.
